Assay outcomes deposited in PubChem BioAssay by National Center for Advancing Translational Sciences (NCATS).
The sample as a whole holds a higher share of hits than the screen did.
Shiga inhibitor: inhibitors of Shiga toxin in Vero cells. Vero cells, Shiga toxin protein synthesis inhibition reporter. inhibition, % at 38.7 µM. hit rate 9.2% among 290,000; in the data active means inhibition mostly above about 28%, no sharp cut-off; inactive means mostly below about 43%; further: 0% is about no effect
Giardia FBPA inh-1: Giardia lamblia aldolase inhibition; A8B2U2; purified Giardia FBPA; Potency, µM (top dose mostly 59.6 µM), for the others: at the top dose activity, negative = inhibition, most hits filed as inhibitors; hit rate 0.71% among 290,000; further: potency means the concentration at half of the fitted maximal effect; on the % scale 0 is the no-effect control and ±100 the full control effect; nearly all actives have a fitted effect of over 55% in size
Target sequence (A8B2U2 whole entry, looked up): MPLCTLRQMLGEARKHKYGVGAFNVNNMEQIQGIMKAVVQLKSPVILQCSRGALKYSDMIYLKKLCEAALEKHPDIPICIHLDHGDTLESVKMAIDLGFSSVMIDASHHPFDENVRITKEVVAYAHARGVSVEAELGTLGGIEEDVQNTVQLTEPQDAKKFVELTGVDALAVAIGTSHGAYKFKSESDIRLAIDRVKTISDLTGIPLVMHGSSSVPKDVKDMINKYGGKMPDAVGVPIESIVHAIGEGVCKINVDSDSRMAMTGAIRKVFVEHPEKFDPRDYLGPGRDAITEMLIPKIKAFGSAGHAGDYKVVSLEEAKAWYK
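Giardia FBPA (40 nM reagent) was preincubated 10 min at RT with compound (up to 57.5 uM final), then substrate plus GAPDH/TPI/NAD/arsenate coupling system with diaphorase/resazurin was added; resorufin fluorescence (525/598 nm) was read after 20 min.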
Cycloheximide cs: counter-screen hit for Shiga toxin inhibitors, cycloheximide; hit rate 12% among 300,000; cell reporter, cycloheximide protein synthesis inhibition counterscreen; AID 2314; max response, %; in the data active means max response mostly above about 13%, no sharp cut-off; inactive means mostly below about 14%; further: read at 38.3 µM for the half of the compounds with a filed dose; 0% is about no effect
LmPK inh: blocks Leishmania mexicana pyruvate kinase activity | Q27686 | purified LmPK, Kinase-Glo ATP luminescence, 1 h | Potency, µM (doses to about 57.5 µM), for inactives: at the highest dose activity change, negative = inhibition, hits mostly inhibitors | hit rate 0.37% among 290,000 | AID 1721; further: potency means the concentration at half of the fitted maximal effect; on the % scale 0 is the no-effect control and ±100 the full control effect
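ATP generated from ADP (0.1 mM) and PEP (0.5 mM) by 0.1 nM LmPK over 1 h at room temperature (pH 7.2 imidazole buffer) was detected by coupled luciferase luminescence. Values were normalized to uninhibited and no-enzyme wells.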
TbPYK inhibitor: T. brucei pyruvate kinase inhibition; TbPYK enzyme, Kinase-Glo Plus ATP luminescence, 45 min; Potency, µM (top dose mostly 76.8 µM), for the others: top-dose activity, negative = inhibition, usual class: inhibitors; hit rate 0.12% among 410,000; AID 624173; further: potency means the concentration at half of the fitted maximal effect; on the % scale 0 is the no-effect control and ±100 the full control effect; nearly all actives have a fitted effect of over 50% in size
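Glycolytic pyruvate kinase of T. brucei was incubated with substrate, test compound and 130 uM ADP for 45 minutes at room temperature. Luminescent Kinase-Glo Plus signal was measured after 10 minutes.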
RE007 growth inh: less growth of the S. pombe RE007 Vpr strain; S. pombe RE007 Vpr strain, BacTiter-Glo ATP luminescence, 24 h; Potency, µM (titrated, usually from 92.2 µM), for inactives: at the top dose activity change, negative = less growth, most hits filed as inhibitors; hit rate 0.21% among 360,000; AID 651644; active means well fitted falling curve with a large enough effect; inconclusive means small, poorly fitted or top-dose-only effect; inactive means no such curve, though single readings can be large or run the other way; further: potency means the concentration at half of the fitted maximal effect; on the % scale 0 is the no-effect control and ±100 the full control effect; nearly all actives have a fitted effect of over 50% in size
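Fission yeast RE007 carrying one integrated HIV-1 vpr copy, seeded at OD 0.01 in PMG+AL medium with 23 nL pinned compound. Grown 24 h at 30 degrees; viability read by BacTiter-Glo luminescence after 5 min.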
Giardia growth: blocks growth of Giardia lamblia trophozoites; Giardia lamblia trophozoite growth inhibition; Potency, µM (titrated, usually from 57.5 µM), without a hit: top-dose activity change, negative = inhibition, actives largely listed as inhibitors; shares compounds with Giardia FBPA inh-1; AID 2785; hit rate 5% among 1,500;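 further: potency means the concentration at half of the fitted maximal effect; trophozoites exposed to compound for 48 h at 37 °C; on the % scale 0 is the no-effect control and ±100 the full control effect; nearly all actives have a fitted effect of over 70% in size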
Mammal cell tox: counter-screen for Giardia aldolase inhibitors: mammalian cell toxicity; mammalian cell viability counter-screen, qHTS; shares compounds with Giardia FBPA inh-1; Potency, µM (highest dose often 57.5 µM), without a hit: at the highest dose viability change, negative = toxicity, hits mostly inhibitors; AID 2786; hit rate 4% among 1,500;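 further: Chinese hamster ovary cells used as mammalian cytotoxicity surrogate; viability measured as cellular ATP by luminescence; potency means the concentration at half of the fitted maximal effect; compound exposure lasted 48 h before reading; on the % scale 0 is the no-effect control and ±100 the full control effect; nearly all actives have a fitted effect of over 60% in size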
Giardia FBPA inh-2: confirmation of Giardia fructose-bisphosphate aldolase inhibitors; hit rate 5% among 1,500; shares compounds with Giardia FBPA inh-1; Potency, µM (highest dose often 57.5 µM), inactives show at the top dose activity change, negative = inhibition, most hits filed as inhibitors; purified Giardia aldolase enzyme activity, qHTS; further: potency means the concentration at half of the fitted maximal effect; on the % scale 0 is the no-effect control and ±100 the full control effect; nearly all actives have a fitted effect of over 45% in size
Rabbit aldolase: rabbit FBP aldolase inhibition by Giardia aldolase hits; shares compounds with Giardia FBPA inh-1; Rabbit muscle FBPA enzyme inhibition, selectivity counter-screen; Potency, µM (doses to about 57.5 µM), for the others: top-dose activity, negative = inhibition, hits mostly inhibitors; hit rate 4% among 1,500; further: potency means the concentration at half of the fitted maximal effect; on the % scale 0 is the no-effect control and ±100 the full control effect; nearly all actives have a fitted effect of over 60% in size
GAPDH counter: GAPDH inhibition flagged for Giardia aldolase hits; shares compounds with Giardia FBPA inh-1; GAPDH coupling enzyme counterscreen, biochemical, qHTS; Potency, µM (doses to about 57.5 µM), for the others: at the top dose activity change, negative = inhibition, actives largely listed as inhibitors; hit rate 6% among 1,500; further: potency means the concentration at half of the fitted maximal effect; on the % scale 0 is the no-effect control and ±100 the full control effect; nearly all actives have a fitted effect of over 55% in size
Numbers without * were called inactive; ? = inconclusive; / = no result shown; [ ] = remark or other dose. Unless noted, the call rests on the fitted dose curve; in most records, active means well fitted curve in the direction sought with a large enough effect; inconclusive means small, poorly fitted or top-dose-only effect, or another doubt; inactive means no such curve, though single readings can be large; an effect the other way counts as inactive or inconclusive.

SMILES	Shiga inhibitor	Giardia FBPA inh-1	Cycloheximide cs	LmPK inh	TbPYK inhibitor	RE007 growth inh	Giardia growth	Mammal cell tox	Giardia FBPA inh-2	Rabbit aldolase	GAPDH counter
COc1cccc(CCc2ccccc2OCC(CN(C)C)OC(=O)CCC(=O)O)c1 (configuration not stated)	/	/	/	/	-3.9%	/	/	/	/	/	/
COC(=O)c1ccc(C(=O)O)nc1	-1.8	19.9µM*	-2.8	-0.1%	0.8%	1.7%	60.8%	10.7%	2.9%	12.2%	-3.4%
O=C(COC(=O)c1ccc(S(=O)(=O)C(F)F)cc1)Nc1cccnc1Cl	/	/	/	/	4.8%	4.8%	/	/	/	/	/
Cc1ccccc1C(=O)c1cccn1CC(=O)NCCCN1CCc2ccccc2C1	14.2	15.8µM*	10.3	1.7%[11.5 µM]	-15.8%	-5.8%	?	-11.7%	8.7%	10.0%	5.9%
Cc1cc(C(C)C)n2c(nc3ccccc32)c1C#N	-12.8	1.2%	-3.6	9.7%	/	/	/	/	/	/	/
CC(=O)c1cccc(NC(=S)NC(=O)c2cncc(Br)c2)c1	31.4	12.6µM*	20.4*	-5.7%	-1.9%	9.1%	-10.2%[10.4 µM]	14.6%	9.4%	10.5%	6.6%
COc1ccc(Br)cc1CN1CCN(C(=O)c2ccc(F)cc2)CC1	2.6	15.8µM*	-4.2	0.6%	-7.0%	-12.5%	4.5%	-11.2%	5.1%	12.4%	-6.9%
CON/C=N/C(=S)Nc1ncc(C(F)(F)F)cc1Cl	15.2	6.29µM*	2.1	2.2%	-24.0%	?	?	-1.6%	4.3%	13.8%	2.9%
CC(=O)Nc1ccc(NC(=O)c2cc(-n3cnnc3)ccc2Cl)cc1	-18.6	-2.9%	-2.3	-4.4%	-1.5%	2.6%	/	/	/	/	/
O=c1[nH]c(=O)n(CCC2=CCCCC2)c(O)c1C=Nc1cccc(F)c1	-17.6	3.9%	7.7	0.9%	3.1%	5.7%	/	/	/	/	/
O=[N+]([O-])c1ccccc1CN1CCN(Cc2c[nH]c3ccccc23)CC1	-3.2	19.9µM*	1.2	9.9%	20.4%	5.2%	5.0%[10.4 µM]	-23.1%	0.8%	3.4%	5.5%
C=CCn1c(COc2cccc3ccc(C)nc23)nnc1SCC(=O)O	11.2	14.1µM*	-2.4	-5.5%	-0.2%	13.2%	-18.8%	9.4%	-5.7%	3.7%	1.9%
Cc1cccnc1NC(=S)NC(=O)c1cccs1	190.6*	19.9µM*	58.9*	-21.3%	-13.1%	4.1%	0.3%[10.4 µM]	31.6µM*	-1.2%	5.8%	14.7%
O=C(Nc1cccnc1)c1ccc2c(c1)C(=O)N(CC1CCCO1)C2=O (configuration not stated)	-1.4	-0.9%	1.4	-2.8%	-7.3%	5.9%	/	/	/	/	/
O=C(NC(=S)Nc1ccccc1[N+](=O)[O-])c1cncc(Br)c1	38.2	7.94µM*	-1.6	1.3%	0.2%	-3.4%	11.2µM*	-3.8%	6.3%	4.5%	9.4%
